Inhibition data for 40 compounds are collected here from PubChem BioAssay.

A number with no mark means an inactive call. No rule for the calls is given here.

Sequence of L-lactate dehydrogenase (Plasmodium falciparum (isolate CDC / Honduras)) (Q27743 whole entry, looked up): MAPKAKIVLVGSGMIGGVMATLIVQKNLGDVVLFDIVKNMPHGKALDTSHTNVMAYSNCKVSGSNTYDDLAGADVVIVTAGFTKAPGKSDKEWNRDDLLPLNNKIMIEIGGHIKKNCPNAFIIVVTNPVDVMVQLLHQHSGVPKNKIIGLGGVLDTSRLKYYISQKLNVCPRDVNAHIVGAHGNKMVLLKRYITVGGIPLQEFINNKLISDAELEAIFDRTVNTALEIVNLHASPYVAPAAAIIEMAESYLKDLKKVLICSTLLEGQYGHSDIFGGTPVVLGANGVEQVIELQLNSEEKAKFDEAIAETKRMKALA

This assay has as its target L-lactate dehydrogenase (Plasmodium falciparum (isolate CDC / Honduras)) (UniProt Q27743). The assay is described as follows: PfLDH activity inhibition – cell lysate, 3D7 strain, counter-screen for P. falciparum growth inhibition project (AID 2304).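 Also: 0% = vehicle and 100% = reference inhibitor.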 The note with it: P. falciparum 3D7 crude extract, LDH APAD/NBT absorbance; at 2 µM; hits give high values.
Regarding `O=C(Nc1cccc(OC2CCN(Cc3ccccc3)CC2)c1)Nc1cccc([N+](=O)[O-])c1`, the inhibition was 0%. Take `CCCNCc1ccc(-c2ccc(CN(Cc3cnc(C)cn3)C(=O)/C=C/c3ccccc3C)cc2)nc1`: the inhibition was 5%.

On to `COc1ccc(CN2CCCC(OC(c3ccc(F)cc3)c3ccc(F)cc3)C2)c(O)c1` (stereo not given), for which the inhibition is 0%. For the compound `Cc1cc(N[C@@H](Cc2ccccc2)C(=O)NC2CCCC2)nc(NCC2CCCCC2)n1`, the inhibition was 4%. For the compound `N=C(N)c1ccc(Oc2ccc(C(=N)N)cc2)cc1`, the inhibition is -3%. Turning to `COc1cccc2c(NCc3ccccc3)nc(NCCCN3CCCCC3C)nc12` (stereo not given), the inhibition is 2%. For `CCNc1cc(C(=O)N[C@@H](Cc2ccccc2)[C@H](O)CNCc2cc(OC)cc(OC)c2)cc(N2CCCC2=O)c1` the value was 2%; for `CS(=O)(=O)c1ccc(-c2nc(NCC3CCCCC3)cc(C(F)(F)F)n2)cc1`, 2%. `CC(=NN=C(N)N)C(=O)Nc1ccc(Cl)c(Cl)c1`: the inhibition was 0%. For `Cc1[nH]c2ccc(O)cc2c1C1CCN(CCCCCNC(=O)/C=C/c2ccc(Cl)c(Cl)c2)CC1` the value was 2%; for `O=C(Nc1ccccc1Cl)N(Cc1cc(Cl)cc(Cl)c1)CC(O)COc1ccc(Cl)c(F)c1` (stereo not given), 4%.

Regarding `CO/C(=C\C=C\c1cc2cc(Cl)c(Cl)cc2[nH]1)C(=O)NCCCNC12CC3CC(CC(C3)C1)C2`, the inhibition was -2%. For `COc1ccc2[nH]c(C(=O)Nc3cccc(-c4ccc(CN(C)C)cc4)c3)cc2c1` the value was 3%. With `Brc1cc(Br)c2c(c1)C(NCCCNC1CCNc3c(Br)cc(Br)cc31)CCN2` (stereo not given), the inhibition is -1%. For `CC(C)Nc1nc(NCCc2cnc[nH]2)nc(NCc2ccc(Cl)c(Cl)c2)n1` the value was 7%; for `COC(=O)Nc1nc2cc3c(cc2s1)OCCO3`, 1%. For `C[C@@H](CC1CCCCC1)OC(=O)N[C@H]1CCN(C#N)C1` the value was 1%; for `Cc1cc(NC(=O)Nc2cccc(Cl)c2Cl)c2ccccc2n1`, 1%. Take `CC(CN(C)C)C(=O)Nc1cccc(-c2ccc(-c3nc4ccccc4[nH]3)cc2)c1` (stereo not given): the inhibition is -8%.

Take `O=S(=O)(NCCN1CCCC1)c1ccc(-c2cccc(CNC3Cc4ccccc4C3)c2)cc1F`: the inhibition was -1%. Turning to `O=C(Nc1ccc2c(c1)CCC2)c1cnc(N2CCN(c3ccncc3)CC2)c(Cl)c1`, the inhibition was 2%. For the compound `O=C(NCC1CCC1)c1cnc(Nc2cccc(Cl)c2)nc1N1CCC1`, the inhibition is 2%. On to `COc1cc2ncnc(Nc3ccc4nc(-c5ccccc5)[nH]c4c3)c2cc1OC`, for which the inhibition was -5%. For `O=C(/C=C/c1ccc(Cl)c(Cl)c1)NCCCCCCN1CCN(C(=O)Nc2ccc(Cl)c(C(F)(F)F)c2)CC1` the value was -6%; for `CCCCCn1c(Sc2ccc(C#N)c([N+](=O)[O-])c2)nnc1-c1cccc(Cl)c1`, -2%.

With `OC(c1cc(C(F)(F)F)nc2c(F)cccc12)C1CCCCN1` (stereo not given), the inhibition is -2%.

For `O=C(NCCCCN1CCN(c2cccc3ccccc23)CC1)c1ccc(NC(=O)c2ccc(Cl)cc2)cc1`, the inhibition is 6%.

Consider `Cc1[nH]c(C)c(-c2ccc(-c3ccc(F)cc3)nc2)c(=O)c1Br`, for which the inhibition was 0%. As for `CCN(CC)c1ccccc1CNC(=O)c1cc(Cl)c(N)cc1OC`, the inhibition was -1%. For `O=C(Nc1cccc(C(F)(F)F)c1)Nc1ccc(Cl)c(C(F)(F)F)c1` the value was -6%. With `Cc1cc(F)ccc1-c1nc(NCCCN2CCCC2=O)nc2c1ccc(=O)n2-c1c(F)cccc1F`, the inhibition was -5%. On to `COc1ccc(N2CCN(CCCC/C=C/c3ccc(NC(=O)c4cc(Cl)cc(Cl)c4)cc3)CC2)c(OC)c1`, for which the inhibition is 5%. For `Nc1cccc(CNCc2ccc(-c3cccc(-c4nc5ccc(C(F)(F)F)cc5[nH]4)c3)cc2)c1` the value was -2%.

In the case of `CNCc1ccc2nc(-c3coc(Cc4cc(Cl)ccc4OCC(C)C)n3)[nH]c2c1`, the inhibition is 2%. For `COc1ccc(-c2ccc(CNCc3ccccc3)cc2)cc1S(=O)(=O)NCCN1CCCC1`, the inhibition is -3%. To `O=C(Nc1cccc(CN2CCCN(Cc3ccc(O)cc3)CC2)c1)c1cccc(F)c1` belongs -2%; to `CCOc1cc(C(=O)NCCN2CCCCC2)ccc1-c1nc2ccc(Cl)cc2[nH]1`, -3%; to `CCCCSc1nc2c(c(=O)n1Cc1ccco1)C1(CCCCC1)Cc1ccccc1-2`, 2%. For `CS(=O)(=O)N(c1ccccc1)c1cc(C(=O)N[C@@H](Cc2ccccc2)[C@H](O)CNC2CCCCC2)cc(N2CCCC2=O)c1` the value was -3%; for `COc1ccc2ncc(F)c(CCN3C[C@@H]4CCC[C@]4(CNCc4ccc5c(n4)NC(=O)CS5)C3)c2n1`, 2%.
